Results taken from PubChem BioAssay (NCATS).
Results filed as inconclusive are left out. A number with no mark means an inactive call. The call rests on the fitted dose curve; in most records, active means well fitted inhibition curve with a large enough effect; inconclusive means small, poorly fitted or top-dose-only effect; inactive means flat fitted curve, though single readings scatter.

The compounds below were run against Lysine-specific demethylase 5B (Homo sapiens) (UniProt Q9UGL1) (assay: Optimization screen for KDM5B Histone Demethylases FDH coupled qHTS against the LOPAC library (AID 1347166; further: 0% is about no effect)). Details: KDM5B demethylation, FDH-coupled NADH fluorescence (FDH is formaldehyde dehydrogenase); series mostly up to 57.5 µM; activity, negative = inhibition: at the top concentration.
Sequence of Lysine-specific demethylase 5B (Homo sapiens) (Q9UGL1 whole entry, looked up): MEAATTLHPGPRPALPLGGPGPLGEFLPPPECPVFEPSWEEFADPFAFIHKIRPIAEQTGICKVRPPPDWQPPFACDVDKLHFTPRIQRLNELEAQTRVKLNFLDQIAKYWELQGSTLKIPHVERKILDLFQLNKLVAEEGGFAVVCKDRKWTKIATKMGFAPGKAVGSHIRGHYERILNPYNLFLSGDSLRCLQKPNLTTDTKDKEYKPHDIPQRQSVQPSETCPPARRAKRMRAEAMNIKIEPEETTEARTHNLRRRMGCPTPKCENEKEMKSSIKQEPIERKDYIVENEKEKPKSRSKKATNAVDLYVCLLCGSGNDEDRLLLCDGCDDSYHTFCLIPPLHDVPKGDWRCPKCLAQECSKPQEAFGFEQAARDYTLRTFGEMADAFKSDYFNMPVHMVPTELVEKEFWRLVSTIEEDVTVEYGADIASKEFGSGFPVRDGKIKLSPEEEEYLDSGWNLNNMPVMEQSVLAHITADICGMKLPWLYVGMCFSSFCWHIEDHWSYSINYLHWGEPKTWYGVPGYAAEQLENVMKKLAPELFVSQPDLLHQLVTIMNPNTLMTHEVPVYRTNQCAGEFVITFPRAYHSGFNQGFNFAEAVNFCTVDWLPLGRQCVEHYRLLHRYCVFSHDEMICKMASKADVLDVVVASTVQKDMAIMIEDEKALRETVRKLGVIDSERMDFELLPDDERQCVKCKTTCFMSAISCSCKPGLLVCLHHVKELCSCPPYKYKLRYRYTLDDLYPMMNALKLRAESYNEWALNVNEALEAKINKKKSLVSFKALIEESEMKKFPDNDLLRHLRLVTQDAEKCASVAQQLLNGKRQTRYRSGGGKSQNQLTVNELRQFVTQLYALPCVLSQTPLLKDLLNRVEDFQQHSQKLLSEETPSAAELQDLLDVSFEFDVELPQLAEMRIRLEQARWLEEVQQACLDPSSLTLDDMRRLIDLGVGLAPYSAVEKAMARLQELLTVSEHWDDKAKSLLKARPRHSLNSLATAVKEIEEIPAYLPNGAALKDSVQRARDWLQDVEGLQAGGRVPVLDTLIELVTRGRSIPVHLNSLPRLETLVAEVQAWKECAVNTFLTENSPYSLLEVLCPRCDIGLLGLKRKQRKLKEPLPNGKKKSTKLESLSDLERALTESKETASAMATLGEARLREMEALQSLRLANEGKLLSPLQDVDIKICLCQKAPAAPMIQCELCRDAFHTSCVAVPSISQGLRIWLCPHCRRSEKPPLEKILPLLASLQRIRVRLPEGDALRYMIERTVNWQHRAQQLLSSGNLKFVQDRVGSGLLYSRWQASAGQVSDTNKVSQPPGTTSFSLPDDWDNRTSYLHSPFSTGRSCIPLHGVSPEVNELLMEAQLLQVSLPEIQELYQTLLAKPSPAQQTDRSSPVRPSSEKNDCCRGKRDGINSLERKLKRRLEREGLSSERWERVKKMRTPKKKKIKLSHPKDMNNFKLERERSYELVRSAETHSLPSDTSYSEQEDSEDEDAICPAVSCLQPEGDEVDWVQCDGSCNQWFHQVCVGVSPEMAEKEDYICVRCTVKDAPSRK
Method in brief: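 KDM5BDeltaAP (200nM final) in 50mM HEPES pH 7.5, 0.01% Tween-20 was preincubated with compound for 10 min at room temperature. A substrate mix of 12.5uM H3K4Me3, 25uM a-ketoglutarate, ascorbate, Fe2+, NAD+ and formaldehyde dehydrogenase was then added. NADH fluorescence (340/450 nm) was read initially and after 30 min.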
With `NCCc1ccc(S(=O)(=O)F)cc1` the “activity, negative = inhibition” value was -3.8%. `NC(=O)c1ccc(OCC(O)CN2CC=C(c3ccc(F)cc3)CC2)cc1` (stereo not given) was tested, and the “activity, negative = inhibition” value was -1.24%. In the case of `C[C@@H]1[C@@H]2Cc3ccc(O)cc3[C@@]1(C)CCN2CC1CC1`, the “activity, negative = inhibition” value is reported as -5.68%. In the case of `Cc1cc([C@@H]2CCCN2C)on1`, the “activity, negative = inhibition” value is reported as -5.97%. `CCCN(CCC)[C@H]1CCc2c(F)ccc(O)c2C1` was tested, and the “activity, negative = inhibition” value was -9.35%. With `C[C@H](Cc1ccc2c(c1)OC(C(=O)O)(C(=O)O)O2)NC[C@H](O)c1cccc(Cl)c1` the “activity, negative = inhibition” value was -6.05%. `CCCN1CCC[C@@H](c2cccc(O)c2)C1` was tested, and the “activity, negative = inhibition” value was -4.19%. For `CC(C)(C)c1o[nH]c(=O)c1CC(N)C(=O)O` (stereo not given), the “activity, negative = inhibition” value was -1.02%. For `c1ccc2cc(CC3=NCCN3)ccc2c1`, the “activity, negative = inhibition” value was -1.86%. `COc1ccc2c(c1)/C(=C/c1cnc[nH]1)C(=O)N2` was tested, and the “activity, negative = inhibition” value was -9%. In the case of `NCCCP(=O)(O)O`, the “activity, negative = inhibition” value is reported as 1.21%. In the case of `C[C@H](N)CN1CCc2ccc(Br)cc21`, the “activity, negative = inhibition” value is reported as -16%. `OC1CCCCC1N1CCC(c2ccccc2)CC1` (stereo not given) was tested, and the “activity, negative = inhibition” value was 7.83%. For `CCCN1CCc2cc(O)cc3c2[C@H]1Cc1ccc(O)c(O)c1-3`, the “activity, negative = inhibition” value was -9.62%. `CCN(CCCl)Cc1ccccc1Br` was tested, and the “activity, negative = inhibition” value was -9.91%.
